Results filed as inconclusive are left out. Unmarked numbers belong to inactive results. Activity calls are given as the source filed them. The call rests on the fitted dose curve; in most records, active means well fitted cell-killing curve with a large enough effect; inconclusive means small, poorly fitted or top-dose-only effect; inactive means flat fitted curve, though single readings scatter.
Test: qHTS of pediatric cancer cell lines to identify multiple opportunities for drug repurposing: Primary screen for BT-12 cells (AID 1347101); further: nearly all actives have a fitted effect of over 25% in size
Settings: BT-12 viability, CellTiter-Glo luminescence, 48 h; series mostly up to 57.3 µM; activity change, negative = cytotoxic: at the top concentration
From the text: Drug repurposing or repositioning has been offered as a strategy for drug development in oncology programs. This approach has special potential for childhood cancers and other rare or orphan diseases, where the expected return on new drug development has been a disincentive to pharmaceuticals.
In this project we exploit the poly-pharmacology of drugs to discover new indications via phenotypic screening of a panel of 19 well-characterized cell lines derived from solid tumors seen in children and adolescents. The goal is to identify approved drugs with previously unrecognized anticancer properties that has the potential to reveal new mechanisms and biological processes involved in carcinogenesis or drug resistance. We employed a titration-based paradigm (quantitative high-throughput screening or qHTS), where all compounds were tested at multiple concentrations for their effect on cell viability. Concentration-response curves (CRCs) were derived directly from the primary screen, and both potency and efficacy values were used to identify compounds with robust bioactivity profiles. We screened the NIH Chemical Genomics Center (NCGC) Pharmaceutical Collection (NPC) and Mechanism Interrogation Plate (MIPE) small molecule collections of approved and investigational compounds against these cell lines; and measured metabolically active cells after 48 hours of compound treatment as a proxy for cell viability.
Assay Submitter: Nathalia J. Martinez, National Center for Advancing Translational Sciences, National Institutes of Health, Rockville, MD, USA; email: natalia.martinez@nih.gov
[1] Shen, M et al. Quantitative high-throughput phenotypic screening of pediatric cancer cell lines identifies multiple opportunities for drug repurposing. Oncotarget 2017 Dec 19;9(4):4758-4772. PMID 29435139.
The cells were obtained from University of North Carolina (UNC), Pediatric Preclinical Testing Program (PPT), and Coriell Institute (CI).
qHTS cell viability assay:
Cells were assayed in growth media at a density of 500-1,000 cells/well. Five microliters of cells were dispensed into 1,536-well, white, solid-bottom, TC-treated plates (Greiner Bio One) using a multidrop dispenser and incubated at 37 degrees C, 5% CO2, under a humidified atmosphere for 5 hours. Twenty-three nanoliters of compounds and controls (neutral control DMSO or positive control bortezomib at final concentration of 2.3 µM) were subsequently transferred by Kalypsys pintool. For primary screens, the MIPE collection was tested at 11-point dilutions (final concentrations range from 0.78 nM to 46 µM) and the NPC collection at 8-point dilutions (final concentrations range from 0.59 nM to 46 µM). Compounds tested in follow-up screens were assayed at 11-point dilutions. Cells were incubated for 48 hours, followed by addition of 3 µL of CellTiter-Glo (Promega). After a 15 min incubation at room temperature, samples were analyzed for luminescence intensity using a ViewLux High-throughput CCD imager equipped with clear filters.
For `C[C@@H](O)[C@H]1C(=O)N2C(C(=O)O)=C(S[C@@H]3CN[C@H](C(=O)N(C)C)C3)[C@H](C)[C@H]12`, the Potency was “inactive”. For `CCCCCN(C)CCC(O)(P(=O)(O)O)P(=O)(O)O`, the “activity change, negative = cytotoxic” value was 5.44%. With `COc1ccc(-c2nc(N3CCOCC3)c3sc(CN(C)c4ncc(C(=O)NO)cn4)cc3n2)cn1` the Potency was 0.0086 µM (active). For `CC(C)=CC[C@@H](O)C1=CC(=O)c2c(O)ccc(O)c2C1=O`, the Potency was 17.2 µM (active). In the case of `O=C(NC1CCOCC1)c1ccc(-c2cc(-c3cn[nH]c3-c3ccccn3)ccn2)cc1`, the “activity change, negative = cytotoxic” value is reported as -3.51%. In the case of `CC/C(=C(\c1ccccc1)c1ccc(OCCN(C)C)cc1)c1ccccc1`, the Potency is reported as 27.6 µM (active). For `Nc1ncnc2ccccc12`, the “activity change, negative = cytotoxic” value was 23.5%. For `O=c1cc(-c2ccccc2)oc2cc(O)cc(O)c12`, the “activity change, negative = cytotoxic” value was -15.7%. In the case of `O=C(O)c1cc(-c2ccccc2)nc2ccccc12`, the Potency is reported as “inactive”. In the case of `COc1cccc(-c2cc(=O)c3ccccc3o2)c1N`, the “activity change, negative = cytotoxic” value is reported as 13.8%. In the case of `CO[C@H]1C=CC=C(C)C(=O)NC2=CC(=O)C(NCCN(C)C)=C(C[C@@H](C)C[C@H](OC)[C@@H](O)[C@@H](C)C=C(C)[C@@H]1OC(N)=O)C2=O`, the Potency is reported as 4.85 µM (active). With `C[C@H](NC(=O)c1sccc1OCc1ccc(Cl)cc1)c1ccccc1` the Potency was 19.3 µM (active). With `Cc1cccc(C)c1OCC(C)N` (stereo not given) the “activity change, negative = cytotoxic” value was -1.23%. In the case of `CC(C)(C)Cn1c(N)nc2ccc(-c3[nH]c(C(C)(C)C)nc3-c3ccc(F)cc3)nc21`, the Potency is reported as 27.3 µM (active). For `O=c1c(-c2ccc(O)cc2)coc2cc(O)ccc12`, the “activity change, negative = cytotoxic” value was 9.3%. In the case of `CC(C)(C)c1ccc(C(O)CCCN2CCC(C(O)(c3ccccc3)c3ccccc3)CC2)cc1` (stereo not given), the “activity change, negative = cytotoxic” value is reported as 1.49%. In the case of `COc1cc2c(cc1OC)CN(CCc1ccc(NC(=O)c3cc(OC)c(OC)cc3NC(=O)c3cnc4ccccc4c3)cc1)CC2`, the “activity change, negative = cytotoxic” value is reported as -17.2%. In the case of `C[N+](C)(C)CC(=O)O`, the “activity change, negative = cytotoxic” value is reported as 7.98%. For `O=c1ccn([C@@H]2O[C@H](CO)[C@H](O)[C@H]2O)c(=O)[nH]1`, the “activity change, negative = cytotoxic” value was 11.9%. In the case of `COc1ccc2cccc(CCNC(C)=O)c2c1`, the “activity change, negative = cytotoxic” value is reported as 3.8%. In the case of `COC[C@@H](c1ccc(C(F)(F)F)cc1)N1CCN(C2(C)CCN(C(=O)c3c(C)ncnc3C)CC2)C[C@H]1C`, the “activity change, negative = cytotoxic” value is reported as -19.1%. In the case of `CC(=O)N(C)C1(c2ccccc2)CCN(CCC[C@]2(c3ccc(Cl)c(Cl)c3)CCCN(C(=O)c3ccccc3)C2)CC1`, the Potency is reported as 27.3 µM (active). With `NS(=O)(=O)c1ccc(NC2=CC(=O)c3ccccc3C2=O)cc1` the Potency was 1.09 µM (active). For `O=C(OCC#CCSc1nnc(-c2cccc3ccccc23)o1)c1cc2ccccc2s1`, the “activity change, negative = cytotoxic” value was -6.91%. With `CO[C@H]1C=CO[C@@]2(C)Oc3c(C)c(O)c4c(O)c(c5c(c4c3C2=O)NC2(CCN(CC(C)C)CC2)N=5)=NC(=O)C(C)=CC=C[C@H](C)[C@H](O)[C@@H](C)[C@@H](O)[C@@H](C)[C@H](OC(C)=O)[C@H]1C` the “activity change, negative = cytotoxic” value was -18.9%. With `CCn1c(C(=O)N(C2CC2)C2CC2)cc2c3c(ncn3C)c(Nc3cc(C)n(C)n3)nc21` the “activity change, negative = cytotoxic” value was 10.8%. In the case of `CN(C)CCC=C1c2ccccc2COc2ccc(CC(=O)O)cc21`, the “activity change, negative = cytotoxic” value is reported as 2.35%. With `NC(CO)(CO)CCc1ccc(Sc2cccc(OCc3ccccc3)c2)cc1Cl` the Potency was 30.6 µM (active). With `COc1ccc(-c2coc3cc(O)cc(O)c3c2=O)cc1` the “activity change, negative = cytotoxic” value was -5.59%. In the case of `CC1CCC(C(=O)N(c2cc(C#CC(C)(C)C)sc2C(=O)O)C2CCC(O)CC2)CC1` (stereo not given), the “activity change, negative = cytotoxic” value is reported as -12.8%. In the case of `Nc1ncnc2c1ncn2[C@@H]1O[C@H](CO)C[C@@H]1O`, the “activity change, negative = cytotoxic” value is reported as -0.611%. With `NC[C@@H]1O[C@@H](O[C@H]2[C@@H](O)[C@H](O[C@@H]3[C@@H](O)[C@@H](N)C[C@H](N)[C@H]3O[C@H]3O[C@H](CN)[C@@H](O)[C@@H](O)[C@H]3N)O[C@H]2CO)[C@H](N)[C@@H](O)[C@@H]1O` the “activity change, negative = cytotoxic” value was 9.8%. With `CO[C@H]1C[C@@H]2CC[C@@H](C)[C@@](O)(O2)C(=O)C(=O)N2CCCC[C@@H]2C(=O)O[C@H]([C@@H](C)C[C@@H]2CC[C@H](O)[C@H](OC)C2)CC(=O)[C@H](C)C=C(C)[C@@H](O)[C@@H](OC)C(=O)[C@H](C)C[C@H](C)C=CC=CC=C1C` the Potency was 9.68 µM (active). In the case of `O=c1cc(N2CCOCC2)oc2c(-c3cccc4c3sc3ccccc34)cccc12`, the Potency is reported as 24.3 µM (active). In the case of `COc1cc2ncnc(Nc3ccc(F)c(Cl)c3)c2cc1OCCCN1CCOCC1`, the Potency is reported as 39.5 µM (active). With `COc1cc2nc(-c3ccc(N4CCN(C)CC4)cc3)nc(NCCN3CCOCC3)c2cc1OC` the Potency was 0.153 µM (active). For `CCS(=O)(=O)N1CC(CC#N)(n2cc(-c3ncnc4[nH]ccc34)cn2)C1`, the “activity change, negative = cytotoxic” value was -5.68%. In the case of `CC(=O)c1ccc(S(=O)(=O)NC(=O)NC2CCCCC2)cc1`, the “activity change, negative = cytotoxic” value is reported as 9.71%. With `O=C(O)c1cc(O)c2c(c1)C(=O)c1cccc(O)c1C2=O` the “activity change, negative = cytotoxic” value was -3.54% [at 116 µM]. For `O=c1cc(-c2ccc(O)cc2)oc2cc(O)cc(O)c12`, the Potency was 3.43 µM (active).

— PubChem BioAssay (NCATS)
Potency means the concentration at half of the fitted maximal effect.
